Hits are enriched below; roughly 0.93% of the tested compounds scored in any of these assays.
CIT2 TOR yeast: modulators of TOR pathway CIT2-GFP in S. cerevisiae; S. cerevisiae CIT2-GFP strain, flow cytometry, 3 h; 100 means same as DMSO wells; GFP response vs DMSO, % at 10 µM; AID 2029; 0.065% of 320,000 active;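 active means GFP response relative to DMSO above a set limit, near the screen mean plus 3 SD, cut at about 150% in these data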;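 further: ratio of well median GFP fluorescence to mean of DMSO wells on the plate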
AGP1 TOR yeast: yeast TOR pathway AGP1-GFP modulation; 0.02% of 320,000 active; S. cerevisiae AGP1-GFP multiplex flow cytometry, 3 h; GFP as percent of DMSO wells; AID 2066; GFP response vs DMSO, % at 10 µM;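 active means GFP response relative to DMSO above a set limit, near screen average plus 3 SD, cut at about 150% in these data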;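 further: median GFP channel fluorescence of the gated AGP1 strain per well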
LAP4-GFP MLPCN: modulators of TOR pathway LAP4-GFP in S. cerevisiae; 0.34% of 320,000 active; GFP response vs DMSO, % at 10 µM; AID 2023; S. cerevisiae LAP4-GFP multiplex, flow cytometry GFP, 3 h; median GFP as percent of DMSO wells;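 active means GFP response vs DMSO above a set limit, about the screen mean plus 3 SD, cut at about 150% in these data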
MEP2-GFP yeast: alters MEP2-GFP fluorescence in TOR pathway yeast screen | S. cerevisiae MEP2-GFP strain, flow cytometry GFP, 3 h; 100% = DMSO control level | GFP response vs DMSO, % at 10 µM | 0.51% of 330,000 active | AID 2016;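 active means GFP response versus DMSO above a set limit, roughly screen mean plus 3 SD, cut at about 180% in these data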;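 further: median GFP fluorescence of the barcode-gated MEP2-GFP cells per well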
RPL19A-GFP yeast: alters RPL19A-GFP fluorescence in TOR pathway yeast screen; S. cerevisiae RPL19A-GFP strain, flow cytometry, 3 h; stronger effect = lower value; percent response vs DMSO, % at 10 µM; 0.3% of 330,000 active;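 active means percent response vs DMSO below 50%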;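 further: median channel GFP fluorescence of the barcoded RPL19A-GFP strain; ratio of sample median GFP to plate DMSO average so 100% = DMSO; lower means less RPL19A-GFP as with rapamycin TOR inhibition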
LAP4 cherry2: yeast LAP4-GFP modulation, second cherry pick; shares compounds with LAP4-GFP MLPCN; S. cerevisiae LAP4-GFP strain, flow cytometry GFP, 3 h; GFP response vs DMSO, % at 10 µM; 20% of 590 active;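 active means GFP signal as percent of the solvent control above about 150%, meaning raised reporter expression, limit read from the data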;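 further: ratio of well median GFP fluorescence to plate DMSO mean so 100% = DMSO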
MEP2-GFP pick2: yeast MEP2-GFP modulation, second cherry pick. shares compounds with LAP4-GFP MLPCN. S. cerevisiae MEP2-GFP strain, flow cytometry GFP, 3 h. GFP response vs DMSO, % at 10 µM. 10% of 590 active. AID 2622;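 active means GFP signal above 150% of the solvent control wells, that is a rise of more than half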;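 further: median channel GFP fluorescence of all gated yeast cells per well; ratio of median GFP to plate DMSO average so 100% = DMSO level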
RPL19A GFP CP2: yeast RPL19A-GFP TOR reporter modulation, second cherry pick; S. cerevisiae RPL19A-GFP strain, flow cytometry GFP, 3 h; stronger effect = lower value; 100% means same as DMSO wells; shares compounds with LAP4-GFP MLPCN; AID 2623; GFP response vs DMSO, % at 10 µM; 3% of 590 active;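 active means under 65% GFP response relative to DMSO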;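 further: median GFP channel fluorescence per well over the all cells gate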
CIT2-GFP pick2: yeast CIT2-GFP TOR reporter modulation, second cherry pick. S. cerevisiae CIT2-GFP strain, flow cytometry GFP, 3 h; DMSO control wells read 100%. shares compounds with LAP4-GFP MLPCN. 8% of 590 active. GFP response vs DMSO, % at 10 µM;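 active means GFP response vs DMSO above about 150%, limit read from the data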;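 further: median green fluorescence per well over all gated yeast cells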
AGP1 GFP CP2: reconfirmed modulator of AGP1-GFP TOR reporter in yeast; shares compounds with LAP4-GFP MLPCN; S. cerevisiae AGP1-GFP strain, flow cytometry GFP, 3 h; percent response vs DMSO, % at 10 µM; 590 tested, under 10 active;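 active means over 150 percent of DMSO response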;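 further: median GFP channel fluorescence over all cells without mother daughter split; sample median GFP divided by mean DMSO control so 100% equals DMSO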
Yeast autofluor: yeast s288c autofluorescence artifact, counter-screen; shares compounds with LAP4-GFP MLPCN; S. cerevisiae s288c, 520 nm autofluorescence, flow cytometry, 3 h; stronger effect = higher value; zero means same as solvent-only cells; fluorescence change (kMESF span) at 33 µM; 610 tested, under 10 active; AID 2757;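 active means fluorescence span over the dose series, or activity score, above about 33, limit read from the data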
s288c autofl DR: counter-screen for autofluorescence of TOR hits in yeast s288c; fluorescence change (span) at 33 µM; S. cerevisiae s288c parental, compound autofluorescence, flow cytometry, 3 h; AID 488829; shares compounds with LAP4-GFP MLPCN; 110 tested, under 10 active;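 active means fluorescence change span, or the activity score built from it, above 25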
TORC1 bypass gr: compounds blocking wildtype yeast growth but not TORC1 bypass cells; shares compounds with LAP4-GFP MLPCN; S. cerevisiae BY4741 spot growth rating, 48-72 h; stronger effect = lower value; growth rating (0-3) at 30 µM; 120 tested, under 10 active; AID 504456;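 active means growth rating at most 1 for wild type yeast while the TORC1 bypass strain still grows fully, rated 3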
* = called active by the depositor; . = no result given; ! = not active in a repeat.

SMILES	CIT2 TOR yeast	AGP1 TOR yeast	LAP4-GFP MLPCN	MEP2-GFP yeast	RPL19A-GFP yeast	LAP4 cherry2	MEP2-GFP pick2	RPL19A GFP CP2	CIT2-GFP pick2	AGP1 GFP CP2	others
CCCCN1CC(=O)N2[C@H](c3ccc(OC)cc3)[C@@H]3C(=O)N(CC)C(=O)[C@@H]3[C@]2(Cc2ccccc2)C1=O	107	91	121	97	99	.	.	.	.	.
N#CCCCCN1CCCC1	96	96	95	111	99	.	.	.	.	.
C/C(=N\Nc1ccc(C(=O)O)cc1)c1ccc2c(c1)Nc1ccccc1S2	90	97	95	101	96	.	.	.	.	.
CCN1/C(=C\C(=S)Nc2ccccc2)Sc2ccccc21	98	98	146	97	91	.	.	.	.	.
CCN(CC)C(=O)CSc1nc2cc3c(cc2c(=O)n1Cc1ccc(OC)cc1)OCO3	91	97	90	96	100	.	.	.	.	.
Clc1ccc(N=c2ssnc2Cl)cc1	83	81	156*	88	86	.	.	.	.	.	Yeast autofluor=1.8;s288c autofl DR=0.52;TORC1 bypass gr=3
CCN(C(=O)Cn1c(=O)oc2cc(S(=O)(=O)N3CCCC3)ccc21)c1ccc(OC)cc1	103	99	114	504*	95	100	100	100	97	100
N#Cc1ccc(N=c2ssnc2Cl)cc1	102	87	158*!	92	94	125	115	96	123	96	Yeast autofluor=1.4
Cc1ccc(O)c(C(=O)CC(=O)c2ccccc2Cl)c1	69	51	74	111	51	104	102	99	109	97
O=C(O)c1cccc(S(=O)(=O)Nc2ccc(S(=O)(=O)N3CCOCC3)cc2)c1	92	85	90	129	58	102	110	98	106	98	Yeast autofluor=0
CC(C)(C)c1ccc(OCCn2nc(C(=O)O)c3ccccc3c2=O)cc1	103	98	96	98	99	.	.	.	.	.
Cc1cc(C)nc(Nc2n[nH]c(COc3ccccc3)n2)n1	101	25	88	167	62	101	107	99	104	96
CCCCN(C(=O)c1ccc(-c2ccc([N+](=O)[O-])cc2)o1)c1c(N)n(CC(C)C)c(=O)[nH]c1=O	93	96	100	101	99	.	.	.	.	.
CN(C)c1ccc(N=Cc2nc(-c3ccccc3)oc2OC(=O)c2cccc(Cl)c2)cc1	105	103	95	99	105	.	.	.	.	.	Yeast autofluor=0.71
Cc1ccc(S(=O)(=O)Cc2cc(F)c([N+](=O)[O-])cc2[N+](=O)[O-])cc1	83	51	172*	121	92	.	.	.	.	.	Yeast autofluor=23
C[n+]1cccc2c(Br)ccc([O-])c21	100	108	111	103	101	.	.	.	.	.
Cc1cccc(N2C(=O)C(Cl)=C(Nc3c(C)n(C)n(-c4ccccc4)c3=O)C2=O)c1C	99	101	109	109	103	.	.	.	.	.	Yeast autofluor=0.2
O=C(Nc1ccccc1)O/N=C/c1ccc(F)cc1	88	87	104	110	102	.	.	.	.	.
